For 32 compounds, inhibition results are on record in ChEMBL document CHEMBL1961873, “Compounds: GSK PKIS; Assays: Nanosyn kinase panel” (2012).

Molecules are shown by their SMILES.

A word on the inhibition: it is the drop in the measured response relative to a control, in per cent.

Chain of Serine/threonine-protein kinase PAK 5 (Homo sapiens) (Q9P286 whole entry, looked up): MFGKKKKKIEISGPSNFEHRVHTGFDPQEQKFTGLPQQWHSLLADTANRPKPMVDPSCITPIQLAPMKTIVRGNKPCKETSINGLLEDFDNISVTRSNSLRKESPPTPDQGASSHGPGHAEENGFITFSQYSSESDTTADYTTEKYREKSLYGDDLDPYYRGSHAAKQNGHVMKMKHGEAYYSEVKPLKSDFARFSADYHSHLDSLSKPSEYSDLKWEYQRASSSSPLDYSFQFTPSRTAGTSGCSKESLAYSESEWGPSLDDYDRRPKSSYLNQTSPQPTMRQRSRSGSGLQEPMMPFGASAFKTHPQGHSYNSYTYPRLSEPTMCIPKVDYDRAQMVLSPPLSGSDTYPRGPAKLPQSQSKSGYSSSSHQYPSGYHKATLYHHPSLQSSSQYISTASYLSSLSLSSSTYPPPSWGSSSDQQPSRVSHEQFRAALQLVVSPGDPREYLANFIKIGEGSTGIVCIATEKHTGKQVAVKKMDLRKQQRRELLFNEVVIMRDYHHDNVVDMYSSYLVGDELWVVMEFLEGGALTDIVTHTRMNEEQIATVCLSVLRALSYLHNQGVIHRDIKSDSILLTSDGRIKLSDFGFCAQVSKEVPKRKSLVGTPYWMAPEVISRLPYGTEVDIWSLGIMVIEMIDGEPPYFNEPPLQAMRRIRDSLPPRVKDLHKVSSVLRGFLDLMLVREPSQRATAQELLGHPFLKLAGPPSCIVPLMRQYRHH

This experiment concerns the target Serine/threonine-protein kinase PAK 5 (Homo sapiens) (UniProt Q9P286). To be noted: at 1 µM.
For `O=C(Nc1n[nH]c2nc(-c3ccc(O)cc3)c(Br)cc12)C1CC1`, the inhibition amounted to 8.52%.

For the compound `COc1ccc2cc(-c3c(-c4ccncc4)nc(-c4ccc([S+](C)[O-])cc4C)n3C)ccc2c1` (configuration not stated), the inhibition was found to be 6.4%.

As for `c1ccc(Oc2ccc(Nc3ncc(-c4ccccc4)o3)cc2)cc1`, the inhibition came to 2.2%.

Consider `C[C@@H](Oc1cc(-n2cnc3ccc(OC4CCN(C)CC4)cc32)sc1C(N)=O)c1ccccc1Cl`, for which the inhibition is 5.61%.

`NC(=O)c1cc(-c2ccncc2)cc(-c2ccccc2)c1N`: the inhibition is 2.18%.

Turning to `O=C(NCC1CC1)c1ccc(-c2cccc(C(=O)NC3CC3)c2)cc1`, the inhibition was found to be 6.07%.

On to `O=C1Nc2ccccc2/C1=C/Nc1ccc(-n2cncn2)cc1`, for which the inhibition is -2.52%.

`CN(C)c1ccc2c(c1)/C(=C/Nc1ccc(S(N)(=O)=O)cc1)C(=O)N2`: the inhibition was -4.48%.

On to `C[C@@H](Oc1cc(-n2cnc3ccc(OCC4CCN(C)CC4)cc32)sc1C(N)=O)c1ccccc1Cl`, for which the inhibition was 7.38%.

Take `CN(C)CCCNc1nccc(-c2c(-c3ccc(F)cc3)nn3cc(C(F)(F)F)ccc23)n1`: the inhibition amounted to 1.58%.

As for `COc1ccc2ncn(-c3cc(O[C@H](C)c4ccccc4Cl)c(C(N)=O)s3)c2c1`, the inhibition turned out to be 3.63%.

With `CN(C)CCOc1ccc(-c2cc(-c3ccc4c(c3)CCC4=NO)c(-c3ccncc3)o2)cc1`, the inhibition is -0.63%.

For the compound `Cc1nnc(-c2ccc(C)c(-c3ccc(C(=O)NCc4ccc(Cl)cc4)cc3)c2)o1`, the inhibition was -2.54%.

As for `O=C(Nc1n[nH]c2nc(-c3ccco3)ccc12)C1CC1`, the inhibition worked out at 3.74%.

On to `CCc1ccc(Oc2nccc(-c3c(-c4ccc(F)cc4)ncn3C3CCNCC3)n2)cc1`, for which the inhibition was 9.57%.

For the compound `Fc1ccc(-c2c(-c3ccncc3)nc3n2CCS3)cc1`, the inhibition is 3.62%.

Turning to `Fc1ccc(-c2ncn(C3CCNCC3)c2-c2ccnc(Oc3ccc4c(c3)OCO4)n2)cc1`, the inhibition was found to be 2.03%.

With `Nc1nccc(-c2c(-c3ccc(F)cc3)ncn2C2CCC(O)CC2)n1` (configuration not stated), the inhibition was found to be 0.21%.

Regarding `c1ccc(-c2n[nH]cc2-c2ccnc(-c3ccc(OCCN4CCOCC4)cc3)c2)nc1`, the inhibition amounted to 4.04%.

For the compound `COc1cccc(/C=N/Nc2ncnc3c2cnn3-c2cccc(OC)c2)c1`, the inhibition was -2.49%.

In the case of `CCS(=O)(=O)c1ccc(OC)c(Nc2ncc(-c3cccc(-c4ccccc4F)c3)o2)c1`, the inhibition worked out at 2.9%.

On to `Fc1ccc(-c2ncn(C3CCNCC3)c2-c2ccnc(Oc3ccc(Oc4ccccc4)cc3)n2)cc1`, for which the inhibition stood at 6.5%.

Take `NCc1ccc(-n2c(-c3nonc3N)nc3cnccc32)cc1`: the inhibition was -2.63%.

Turning to `COc1cc2ncn(-c3cc(OCCc4ccccc4)c(C(N)=O)s3)c2cc1OC`, the inhibition is -5.75%.

In the case of `FC(F)(F)c1cccc(Nc2nccc(-c3cnn4nc(-c5ccccc5)ccc34)n2)c1`, the inhibition was -0.64%.

For the compound `COC(=O)Nc1nc2ccc(Sc3ccc(NC(=O)Nc4cc(C(F)(F)F)ccc4F)cc3)cc2[nH]1`, the inhibition is -2.02%.

`COc1ccc(C2=C(N3CCc4ccccc43)C(=O)NC2=O)cc1`: the inhibition worked out at 2.28%.

For the compound `CN1CCN(CCCNc2nc3ccc(Oc4ccc(NC(=O)Nc5cc(C(F)(F)F)ccc5F)cc4)cc3[nH]2)CC1`, the inhibition came out at 8.65%.

As to `CCC(=O)Nc1ccc(C)c(-c2ccc(C(=O)NCC3CC3)cc2)c1`, the inhibition is -2.96%.

`CN(c1ccc(NC(=O)Nc2c(Cl)cccc2Cl)cc1)c1ccnc(Nc2cccc(CS(C)(=O)=O)c2)n1`: the inhibition is 11.9%.

As for `NS(=O)(=O)c1ccc(N/N=C2\C(=O)Nc3ccc(C(=O)NCCCn4ccnc4)cc32)cc1`, the inhibition is -1.29%.

In the case of `Cc1ccc(NC(=O)c2ccoc2)cc1-c1ccc(C(=O)NCC2CC2)cc1`, the inhibition was 2.58%.
